Laboratory results as given in PubChem BioAssay (Tox21).
Inconclusive results are not listed. Active and inactive are the calls of the source. Calls come from the whole dose curve; as a rule, active = well fitted curve in the direction sought with a large enough effect in the repeat runs; inconclusive = weak or mixed curves; inactive = no such curve, though single readings can be large; an effect the other way counts as inactive or inconclusive.

Assays:
[1] = qHTS RealTime-Glo MT Cell Viability Assay in HepG2 cells - 24 hour (AID 1224867); note: nearly all actives have a fitted effect of over 50% in size
How it was run: (§1)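 HepG2 cells (600/well) were dispensed with RealTime-Glo reagents, incubated 5 h at 37 °C, then treated with compounds in DMSO for up to 40 h. Nonlytic NanoLuc luminescence reflecting viable cells was read at each stated time point.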

[2] = qHTS RealTime-Glo MT Cell Viability Assay in HEK293 cells - 32 hour (AID 1224868); note: top concentration of the series differs between compounds; nearly all actives have a fitted effect of over 50% in size
How it was run: (§2)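 HEK293 cells seeded with NanoLuc/prosubstrate reagent, rested 5 h at 37 C, then dosed and kept at 37 C up to 40 h. Nonlytic real-time luminescence from viable cells read at 0, 8, 16, 24, 32 and 40 h.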

[3] = A CellTox Green Cytotoxicity Assay to monitor cytotoxicity in HEK293 cells - 40 hour (AID 1224871); note: nearly all actives have a fitted effect of over 45% in size
How it was run: (§3)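 Fluorescence intensity, read at 0, 8, 16, 24, 32 and 40 h of compound treatment, reflected dye binding to DNA of dead HEK293 cells; compounds (23 nL, DMSO) were added 5 h after plating cells with reagent.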

[4] = qHTS RealTime-Glo MT Cell Viability Assay in HEK293 cells - 16 hour (AID 1224872); note: top concentration of the series differs between compounds; nearly all actives have a fitted effect of over 50% in size
How it was run: as §2

[5] = qHTS RealTime-Glo MT Cell Viability Assay in HepG2 cells - 8 hour (AID 1224873); note: nearly all actives have a fitted effect of over 55% in size
How it was run: (§4)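 HepG2 cells (600/well) mixed with RealTime-Glo MT reagent, settled 5 h at 37 C/5% CO2 before compound addition. Nonlytic NanoLuc luminescence from viable-cell prosubstrate reduction read repeatedly during 40 h treatment at 37 C.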

[6] = qHTS RealTime-Glo MT Cell Viability Assay in HEK293 cells - 40 hour (AID 1224874); conditions: RealTime-Glo luminescence; max response: stronger effect = lower value; note: nearly all actives have a fitted effect of over 50% in size
How it was run: (§5)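 Viable HEK293 cells reduce a cell-permeant prosubstrate; the product diffuses out and is consumed by NanoLuc in the medium to give light. Compounds went in after a 5 h incubation and plates were read over the treatment course.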

[7] = A CellTox Green Cytotoxicity Assay to monitor cytotoxicity in HEK293 cells - 24 hour (AID 1224875); note: series mostly up to about 77 µM; nearly all actives have a fitted effect of over 45% in size
How it was run: as §3

[8] = qHTS RealTime-Glo MT Cell Viability Assay in HepG2 cells - 32 hour (AID 1224877); note: nearly all actives have a fitted effect of over 55% in size
How it was run: as §1

[9] = A CellTox Green Cytotoxicity Assay to monitor cytotoxicity in HepG2 cells - 24 hour (AID 1224878); note: nearly all actives have a fitted effect of over 45% in size
How it was run: (§6)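 Using 1536-well format, dye-containing HepG2 suspension was seeded, allowed 5 h at 37 C/5% CO2, dosed by pintool with compounds, positive and negative controls, and imaged for fluorescence across 40 h.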

[10] = A CellTox Green Cytotoxicity Assay to monitor cytotoxicity in HepG2 cells - 40 hour (AID 1224879); note: nearly all actives have a fitted effect of over 40% in size
How it was run: as §6

[11] = qHTS RealTime-Glo MT Cell Viability Assay in HEK293 cells - 0 hour (AID 1224880); note: top concentration of the series differs between compounds; nearly all actives have a fitted effect of over 45% in size
How it was run: as §5

[12] = A CellTox Green Cytotoxicity Assay to monitor cytotoxicity in HEK293 cells - 32 hour (AID 1224881); note: nearly all actives have a fitted effect of over 40% in size
How it was run: as §3

[13] = A CellTox Green Cytotoxicity Assay to monitor cytotoxicity in HepG2 cells - 0 hour (AID 1224882); note: nearly all actives have a fitted effect of over 35% in size
How it was run: as §6

[14] = A CellTox Green Cytotoxicity Assay to monitor cytotoxicity in HepG2 cells - 32 hour (AID 1224883); note: nearly all actives have a fitted effect of over 50% in size
How it was run: as §6

[15] = A CellTox Green Cytotoxicity Assay to monitor cytotoxicity in HEK293 cells - 8 hour (AID 1224884); note: nearly all actives have a fitted effect of over 35% in size
How it was run: as §3

[16] = qHTS RealTime-Glo MT Cell Viability Assay in HepG2 cells - 16 hour (AID 1224885); note: nearly all actives have a fitted effect of over 50% in size
How it was run: as §1

[17] = qHTS RealTime-Glo MT Cell Viability Assay in HepG2 cells - 40 hour (AID 1224870); note: nearly all actives have a fitted effect of over 50% in size
How it was run: as §4

[18] = A CellTox Green Cytotoxicity Assay to monitor cytotoxicity in HepG2 cells - 16 hour (AID 1224876); note: nearly all actives have a fitted effect of over 45% in size
How it was run: as §6

[19] = A CellTox Green Cytotoxicity Assay to monitor cytotoxicity in HEK293 cells - 0 hour (AID 1224869); note: nearly all actives have a fitted effect of over 50% in size
How it was run: as §3
% is set by controls: 0 for no effect and ±100 for the full control effect.

C/C(=C1\CCOC(=O)S1)N(C=O)Cc1cnc(C)nc1N
inactive: outcome [1] | Potency [2] | Potency [3] | Potency [4] | outcome [5] | max response [6] 3.03% | Potency [7] | outcome [8] | Potency [9] | Potency [10] | Potency [11] | Potency [12] | Potency [13] | Potency [14] | Potency [15] | outcome [16]

COS(=O)(=O)O
inactive: outcome [1] | Potency [2] | outcome [17] | Potency [3] | Potency [4] | outcome [5] | max response [6] -1.57% | Potency [7] | outcome [8] | Potency [11] | Potency [12] | Potency [13] | Potency [15] | outcome [16]

CC1=C(C(=O)O)N2C(=O)[C@@H](NC(=O)[C@H](N)C3=CCC=CC3)[C@H]2SC1
inactive: outcome [1] | Potency [2] | outcome [17] | Potency [3] | Potency [4] | outcome [5] | max response [6] 0.914% | Potency [7] | Potency [18] | outcome [8] | Potency [9] | Potency [10] | Potency [11] | Potency [12] | Potency [14] | Potency [15] | outcome [16]

CCC[C@@H]1C[C@@H](C(=O)N[C@@H]([C@H]2O[C@H](SC)[C@H](O)[C@@H](O)[C@H]2O)[C@@H](C)O)N(C)C1
inactive: outcome [1] | Potency [2] | outcome [17] | Potency [3] | Potency [4] | outcome [5] | max response [6] 0.684% | Potency [7] | Potency [18] | outcome [8] | Potency [9] | Potency [10] | Potency [11] | Potency [12] | Potency [14] | Potency [15] | outcome [16]

CC(C)OC(=O)CCC(=O)OC(C)C
inactive: outcome [1] | Potency [2] | Potency [3] | Potency [4] | outcome [5] | max response [6] 8.19% | Potency [7] | Potency [18] | outcome [8] | Potency [9] | Potency [10] | Potency [11] | Potency [12] | Potency [13] | Potency [14] | Potency [15] | outcome [16]

CCOCCOCC
inactive: outcome [1] | Potency [2] | outcome [17] | Potency [4] | max response [6] 2.51% | Potency [18] | outcome [8] | Potency [9] | Potency [10] | Potency [11] | Potency [12] | Potency [13] | Potency [14] | Potency [15] | outcome [16]

Nc1nnnn1-c1ccccc1
inactive: outcome [1] | Potency [2] | outcome [17] | Potency [3] | Potency [4] | outcome [5] | max response [6] 0.0553% | Potency [7] | outcome [8] | Potency [11] | Potency [12] | Potency [13] | Potency [15] | outcome [16]

CSc1cnccn1
inactive: outcome [1] | Potency [19] | Potency [3] | Potency [4] | outcome [5] | Potency [7] | Potency [18] | outcome [8] | Potency [9] | Potency [10] | Potency [11] | Potency [12] | Potency [13] | Potency [14] | Potency [15] | outcome [16]

CC(Oc1cc(Cl)ccc1Cl)C(=O)O (stereo not given)
inactive: outcome [1] | Potency [2] | outcome [17] | Potency [3] | Potency [4] | max response [6] -5.27% | Potency [18] | outcome [8] | Potency [9] | Potency [10] | Potency [11] | Potency [12] | Potency [13] | Potency [14] | Potency [15] | outcome [16]

OCC1(CO)COCOC1
inactive: outcome [1] | Potency [2] | Potency [19] | Potency [4] | outcome [5] | max response [6] -1.51% | Potency [7] | Potency [18] | outcome [8] | Potency [10] | Potency [11] | Potency [12] | Potency [13] | Potency [15] | outcome [16]

CC/C(C)=N\O[Si](C)(O/N=C(\C)CC)O/N=C(\C)CC
inactive: outcome [1] | Potency [2] | outcome [17] | Potency [3] | Potency [4] | outcome [5] | max response [6] -3.49% | Potency [7] | Potency [18] | outcome [8] | Potency [9] | Potency [10] | Potency [11] | Potency [12] | Potency [13] | Potency [14] | Potency [15] | outcome [16]

CC(C)Cn1cnc2c1c(=O)n(C)c(=O)n2C
inactive: outcome [1] | Potency [2] | outcome [17] | Potency [3] | Potency [4] | outcome [5] | max response [6] 2.8% | Potency [7] | Potency [18] | outcome [8] | Potency [9] | Potency [10] | Potency [11] | Potency [12] | Potency [13] | Potency [14] | Potency [15] | outcome [16]

CC(C)Nc1ccccc1
inactive: outcome [1] | Potency [2] | outcome [17] | Potency [3] | Potency [4] | outcome [5] | max response [6] 3.46% | outcome [8] | Potency [9] | Potency [10] | Potency [11] | Potency [12] | Potency [13] | Potency [14] | Potency [15] | outcome [16]

CCCCCC/C=C/C(=O)OC
inactive: outcome [1] | Potency [2] | outcome [17] | Potency [4] | outcome [5] | outcome [8] | Potency [11] | Potency [15] | outcome [16]

C=C(C)[C@@H]1CC=C(C)C(=O)C1
inactive: outcome [1] | Potency [2] | outcome [17] | Potency [3] | Potency [4] | outcome [5] | max response [6] -8.2% | Potency [7] | outcome [8] | Potency [9] | Potency [10] | Potency [11] | Potency [12] | Potency [13] | Potency [14] | Potency [15] | outcome [16]
